Reference: PubChem BioAssay AID1159580 (chemical genetic matrix, 2015)
The whole screen tested about 5,500 compounds, of which about 2,000 (36%) were called active. Not shown: some 18% with an inconclusive outcome. Cut-off read from the data, not from the text of the source: active = normalized growth mostly below about 0.91 (no sharp cut-off); inconclusive = no clear call, values can overlap the other calls; inactive = mostly above about 0.92. This is one part of the list.

Experiment: chemical genetic growth profiling, strain panel (AID 1159580);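 note: tested at 20 µM; growth read once vehicle control cultures reached saturation at 30 °C; 1 = growth at the plate median or of vehicle wells; lower values mean less growth of the strain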
Settings: growth OD
[1] = S. cerevisiae deletion strains, locus YAL013W, strain DEP1, stronger effect = lower value
[2] = S. cerevisiae deletion strains, locus YBR229C, strain ROT2, stronger effect = lower value
[3] = S. cerevisiae deletion strains, locus YCL061C, strain MRC1, stronger effect = lower value
[4] = S. cerevisiae deletion strains, locus YDL101C, strain DUN1, stronger effect = lower value
[5] = S. cerevisiae deletion strains, locus YDL134C, strain PPH21, stronger effect = lower value
[6] = S. cerevisiae deletion strains, locus YDR150W, strain NUM1, stronger effect = lower value
[7] = S. cerevisiae deletion strains, locus YEL061C, strain CIN8, stronger effect = lower value
[8] = S. cerevisiae deletion strains, locus YGR078C, strain PAC10, stronger effect = lower value
[9] = S. cerevisiae deletion strains, locus YHR030C, strain SLT2, stronger effect = lower value
[10] = S. cerevisiae deletion strains, locus YHR087W, strain rtc3, stronger effect = lower value
[11] = S. cerevisiae deletion strains, locus YJL187C, strain SWE1, stronger effect = lower value
[12] = S. cerevisiae deletion strains, locus YJR043C, strain POL32, stronger effect = lower value
[13] = S. cerevisiae deletion strains, locus YJR075W, strain HOC1, stronger effect = lower value
[14] = S. cerevisiae deletion strains, locus YLR039C, strain RIC1, stronger effect = lower value
[15] = S. cerevisiae deletion strains, locus YLR058C, strain SHM2 (second series), stronger effect = lower value
[16] = S. cerevisiae deletion strains, locus YLR085C, strain ARP6, stronger effect = lower value
[17] = S. cerevisiae deletion strains, locus YLR262C, strain YPT6, stronger effect = lower value
[18] = S. cerevisiae deletion strains, locus YML094W, strain GIM5, stronger effect = lower value
[19] = S. cerevisiae deletion strains, locus YMR219W, strain ESC1, stronger effect = lower value
[20] = S. cerevisiae deletion strains, locus YNL153C, strain GIM3, stronger effect = lower value
[21] = S. cerevisiae deletion strains, locus YNL298W, strain CLA4 (second series), stronger effect = lower value
[22] = S. cerevisiae deletion strains, locus YNL322C, strain KRE1, stronger effect = lower value
[23] = S. cerevisiae deletion strains, locus YNR030W, strain Alg12, stronger effect = lower value
[24] = S. cerevisiae deletion strains, locus YPL055C, strain LGE1, stronger effect = lower value
[25] = S. cerevisiae deletion strains, locus YPL241C, strain CIN2, stronger effect = lower value
[26] = S. cerevisiae deletion strains, locus YPR135W, strain CTF4, stronger effect = lower value
[27] = S. cerevisiae strains, strain wild type, stronger effect = lower value
[28] = S. cerevisiae deletion strains, locus YMR263W, strain SAP30, stronger effect = lower value
[29] = S. cerevisiae deletion strains, locus YMR307W, strain GAS1, stronger effect = lower value

Measured: normalized growth

S=c1nccc(-c2ccc(Cl)cc2)[nH]1
active: [1] 0.881 | [2] 0.861 | [3] 0.84 | [4] 0.844 | [5] 0.882 | [7] 0.904 | [8] 0.831 | [12] 0.818 | S. cerevisiae deletion strains, locus YKL190W, strain CNB1, stronger effect = lower value 0.849 | [16] 0.413 | [19] 0.918 | [20] 0.895 | [21] 0.76 | [23] 0.694 | S. cerevisiae deletion strains, locus YOL006C, strain TOP1, stronger effect = lower value 0.36 | [24] 0.631 | [25] 0.748 | [26] 0.554 | [27] 0.882
inactive: [6] 1.04 | [9] 0.722 | [10] 0.912 | [11] 0.969 | [13] 0.949 | [14] 1.01 | [15] 0.957 | [17] 1.05 | [18] 0.879 | [22] 0.988

COC(=O)CSc1nc2ccc(Cl)cc2s1
active: [9] 0.491 | [15] 0.932 | [16] 0.744 | [25] 1.18 [resistant]
inactive: [1] 0.964 | [2] 0.932 | [4] 0.906 | [6] 1.02 | [7] 0.96 | [8] 0.958 | [10] 0.942 | [11] 0.949 | [12] 0.977 | [13] 0.955 | [14] 0.842 | [17] 0.891 | [18] 0.901 | [19] 0.962 | [28] 1 | [29] 1.15 | [20] 0.962 | [21] 0.877 | [22] 0.959 | [23] 0.975 | [24] 0.92 | [26] 0.685

COC(=O)CSc1ncnc2c(C)csc12
inactive: [1] 0.989 | [2] 0.998 | [4] 0.959 | [5] 0.973 | [6] 0.948 | [7] 0.978 | [8] 0.988 | [9] 0.802 | [10] 0.998 | [12] 0.973 | [13] 0.974 | [14] 0.958 | [15] 0.995 | [16] 0.9 | [17] 0.985 | [18] 0.949 | [19] 1 | [28] 0.981 | [29] 0.903 | [20] 0.994 | [21] 0.945 | [22] 1 | [23] 0.981 | [24] 0.953 | [25] 0.986 | [26] 0.818

O=C1NN=C2C3CC4CC12CC1(C3)C(=O)NN=C41
inactive: [1] 0.992 | [2] 0.999 | [4] 1 | [5] 1.01 | [6] 1 | [7] 0.997 | [8] 1.01 | S. cerevisiae deletion strains, locus YGR229C, strain SMI1, stronger effect = lower value 1 | [9] 1.03 | [10] 0.974 | [12] 1.02 | [13] 1.02 | [14] 1.05 | [15] 1 | [16] 0.989 | [17] 1.03 | [18] 0.974 | [19] 1 | [28] 0.974 | [20] 1.02 | [21] 0.983 | [22] 1.02 | [23] 0.978 | [24] 0.981 | [25] 0.998 | [26] 1.01 | [27] 0.999

C=CC1C2=CCOC(=O)C2=COC1OC1OC(CO)C(O)C(O)C1O (stereo not given)
inactive: S. cerevisiae deletion strains, locus YAL021C, strain ccr4, stronger effect = lower value 1.02 | S. cerevisiae deletion strains, locus YAL026C, strain drs2, stronger effect = lower value 1.02 | S. cerevisiae deletion strains, locus YAL030W, strain snc1, stronger effect = lower value 1.02 | S. cerevisiae deletion strains, locus YBL061C, strain skt5, stronger effect = lower value 1.01 | S. cerevisiae deletion strains, locus YBR009C, strain hhf1, stronger effect = lower value 1.02 | S. cerevisiae deletion strains, locus YBR023C, strain chs3, stronger effect = lower value 1.01 | S. cerevisiae deletion strains, locus YBR171W, strain sec66, stronger effect = lower value 1.02 | S. cerevisiae deletion strains, locus YBR231C, strain swc5, stronger effect = lower value 1.02 | S. cerevisiae deletion strains, locus YBR279W, strain paf1, stronger effect = lower value 1.01 | S. cerevisiae deletion strains, locus YCL011C, strain gbp2, stronger effect = lower value 1.02 | S. cerevisiae deletion strains, locus YCL016C, strain dcc1, stronger effect = lower value 1.01 | [3] 1.02 | S. cerevisiae deletion strains, locus YCL069W, strain vba3, stronger effect = lower value 1.02 | S. cerevisiae deletion strains, locus YCR088W, strain abp1, stronger effect = lower value 1.02 | S. cerevisiae deletion strains, locus YDL005C, strain med2, stronger effect = lower value 1.01 | S. cerevisiae deletion strains, locus YDL040C, strain nat1, stronger effect = lower value 1.02 | S. cerevisiae deletion strains, locus YDR001C, strain nth1, stronger effect = lower value 1.02 | S. cerevisiae deletion strains, locus YDR069C, strain doa4, stronger effect = lower value 1.02 | S. cerevisiae deletion strains, locus YDR137W, strain rgp1, stronger effect = lower value 1.08 | S. cerevisiae deletion strains, locus YDR159W, strain sac3, stronger effect = lower value 1.02 | S. cerevisiae deletion strains, locus YDR195W, strain ref2 1.01 | S. cerevisiae deletion strains, locus YDR297W, strain sur2, stronger effect = lower value 1.02 | S. cerevisiae deletion strains, locus YDR334W, strain swr1, stronger effect = lower value 1.02 | S. cerevisiae deletion strains, locus YDR335W, strain msn5, stronger effect = lower value 1.02 | S. cerevisiae deletion strains, locus YDR392W, strain spt3, stronger effect = lower value 1.02 | S. cerevisiae deletion strains, locus YEL003W, strain gim4, stronger effect = lower value 1.02 | S. cerevisiae deletion strains, locus YEL037C, strain rad23, stronger effect = lower value 1.02 | S. cerevisiae deletion strains, locus YEL061C, strain CIN8 (second series), stronger effect = lower value 1.03 | S. cerevisiae deletion strains, locus YER015W, strain faa2, stronger effect = lower value 1.01 | S. cerevisiae deletion strains, locus YER016W, strain bim1, stronger effect = lower value 1.02 | S. cerevisiae deletion strains, locus YER111C, strain swi4, stronger effect = lower value 1.01 | S. cerevisiae deletion strains, locus YER155C, strain BEM2 (second series), stronger effect = lower value 1.05 | S. cerevisiae deletion strains, locus YFR010W, strain ubp6, stronger effect = lower value 1.03 | S. cerevisiae deletion strains, locus YGL167C, strain pmr1, stronger effect = lower value 1.02 | S. cerevisiae deletion strains, locus YGL173C, strain kem1, stronger effect = lower value 1.02 | S. cerevisiae deletion strains, locus YGL227W, strain vid30, stronger effect = lower value 1.03 | S. cerevisiae deletion strains, locus YGL240W, strain doc1, stronger effect = lower value 1.02 | S. cerevisiae deletion strains, locus YGL253W, strain hxk2, stronger effect = lower value 1.03 | S. cerevisiae deletion strains, locus YHR013C, strain ard1, stronger effect = lower value 1.04 | S. cerevisiae deletion strains, locus YHR027C, strain rpn1, stronger effect = lower value 1.02 | S. cerevisiae deletion strains, locus YHR142W, strain chs7, stronger effect = lower value 1.04 | S. cerevisiae deletion strains, locus YJL092W, strain hpr5, stronger effect = lower value 1.01 | S. cerevisiae deletion strains, locus YJL095W, strain BCK1 (second series), stronger effect = lower value 1.02 | S. cerevisiae deletion strains, locus YJL115W, strain asf1, stronger effect = lower value 1.03 | S. cerevisiae deletion strains, locus YJL129C, strain trk1, stronger effect = lower value 1.04 | S. cerevisiae deletion strains, locus YJL154C, strain vps35, stronger effect = lower value 1.01 | S. cerevisiae deletion strains, locus YJL164C, strain tpk1, stronger effect = lower value 1.02 | S. cerevisiae deletion strains, locus YJL166W, strain qcr8, stronger effect = lower value 1.02 | [11] 1.02 | S. cerevisiae deletion strains, locus YKL160W, strain elf1, stronger effect = lower value 1.01 | S. cerevisiae deletion strains, locus YKR026C, strain gcn3, stronger effect = lower value 1.02 | S. cerevisiae deletion strains, locus YKR091W, strain srl3, stronger effect = lower value 1.02 | S. cerevisiae deletion strains, locus YLL001W, strain dnm1, stronger effect = lower value 1.02 | S. cerevisiae deletion strains, locus YLL026W, stronger effect = lower value 1.01 | S. cerevisiae deletion strains, locus YLL041C, strain sdh2, stronger effect = lower value 1.02 | S. cerevisiae deletion strains, locus YLR027C, strain aat2, stronger effect = lower value 1.01 | S. cerevisiae deletion strains, locus YLR221C, strain rsa3, stronger effect = lower value 1.02 | S. cerevisiae deletion strains, locus YLR258W, strain gsy2, stronger effect = lower value 1.01 | S. cerevisiae deletion strains, locus YLR262C, strain YPT6 (second series), stronger effect = lower value 1.03 | S. cerevisiae deletion strains, locus YLR320W, strain mms22, stronger effect = lower value 1.03 | S. cerevisiae deletion strains, locus YLR342W, strain FKS1, stronger effect = lower value 1 | S. cerevisiae deletion strains, locus YLR357W, strain rsc2, stronger effect = lower value 1 | S. cerevisiae deletion strains, locus YLR370C, strain arc18, stronger effect = lower value 1.03 | S. cerevisiae deletion strains, locus YLR384C, strain iki3, stronger effect = lower value 1.01 | S. cerevisiae deletion strains, locus YML120C, strain ndi1, stronger effect = lower value 1.02 | S. cerevisiae deletion strains, locus YMR058W, strain fet3, stronger effect = lower value 1.02 | S. cerevisiae deletion strains, locus YMR125W, strain sto1, stronger effect = lower value 1.03 | S. cerevisiae deletion strains, locus YMR129W, stronger effect = lower value 1.02 | S. cerevisiae deletion strains, locus YMR205C, strain PFK2, stronger effect = lower value 1.03 | S. cerevisiae deletion strains, locus YMR231W, strain pep5, stronger effect = lower value 1.03 | S. cerevisiae deletion strains, locus YNL071W, strain lat1, stronger effect = lower value 1.02 | S. cerevisiae deletion strains, locus YNL209W, strain ssb2, stronger effect = lower value 1.01 | S. cerevisiae deletion strains, locus YNL248C, strain rpa49, stronger effect = lower value 1.05 | S. cerevisiae deletion strains, locus YNL322C, strain KRE1 (second series), stronger effect = lower value 1.02 | S. cerevisiae deletion strains, locus YNR049C, strain mso1, stronger effect = lower value 1.01 | S. cerevisiae deletion strains, locus YOR001W, strain rrp6, stronger effect = lower value 1.01 | S. cerevisiae deletion strains, locus YOR070C, strain gyp1, stronger effect = lower value 1.02 | S. cerevisiae deletion strains, locus YOR080W, strain dia2, stronger effect = lower value 1.02 | S. cerevisiae deletion strains, locus YOR083W, strain WHI5, stronger effect = lower value 1.01 | S. cerevisiae deletion strains, locus YOR106W, strain vam3, stronger effect = lower value 1.02 | S. cerevisiae deletion strains, locus YOR265W, strain rbl2, stronger effect = lower value 1.01 | S. cerevisiae deletion strains, locus YOR270C, strain vph1, stronger effect = lower value 1.11 | S. cerevisiae deletion strains, locus YOR290C, strain snf2, stronger effect = lower value 1.02 | S. cerevisiae deletion strains, locus YPL051W, strain arl3, stronger effect = lower value 1.01 | S. cerevisiae deletion strains, locus YPL078C, strain atp4, stronger effect = lower value 1.04 | S. cerevisiae deletion strains, locus YPL106C, strain sse1, stronger effect = lower value 1.02 | S. cerevisiae deletion strains, locus YPL240C, strain hsp82, stronger effect = lower value 1
